{
  "source": "PubChem BioAssay (NCATS)",
  "note": "Records with an inconclusive call do not appear. Entries that show only a call come without a potency. Values without a mark were called inactive. The source made the active and inactive calls. The call rests on the fitted dose curve; in most records, active means well fitted inhibition curve with a large enough effect; inconclusive means small, poorly fitted or top-dose-only effect; inactive means flat fitted curve, though single readings scatter.",
  "data": [
    {"test": "P-glycoprotein substrates identified in KB-8-5-11 adenocarcinoma cell line, qHTS therapeutic library screen (AID 1346987); further: nearly all actives have a fitted effect of over 65% in size", "settings": "KB-8-5-11 (P-gp overexpressing) viability, CellTiter-Glo, 72 h; series mostly up to 44.5 µM", "procedure,_shortened": "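Human cervical adenocarcinoma KB-8-5-11 cells, selected in colchicine to over-express P-gp and assayed without it, were exposed for 72 h to titrated compounds. An ATP-based luminescent viability signal gave AC50.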", "values": [
      {"smiles": "COc1cc(Nc2nc3c(s2)CCCC3c2ccccc2)ccc1-n1cnc(C)c1", "note": "(stereo not given)", "activity change, negative = cytotoxicity": "-10.2% [at 9.29 µM]"},
      {"smiles": "C=C(C)[C@H]1CC[C@]2(C(=O)O)CC[C@]3(C)C(CCC4[C@@]5(C)CCC(=O)C(C)(C)C5CC[C@]43C)C12", "note": "(stereo not given in full)", "Potency": "inactive"},
      {"smiles": "N#Cc1cc(-c2n[nH]c(-c3ccncc3)n2)ccn1", "Potency": "inactive"},
      {"smiles": "CC1=C2CC(=O)C(C)CC/C=C(\\C)CC2(O)OC1=O", "note": "(stereo not given)", "Potency": "inactive"},
      {"smiles": "COc1ccc(CCC(=O)O)c(O[C@@H]2O[C@H](CO)[C@@H](O)[C@H](O)[C@H]2O)c1", "Potency": "inactive"},
      {"smiles": "O=C(O)CCc1ccc(NCc2cccc3c2CCCN3CCOc2ccccc2)cc1F", "Potency": "inactive"},
      {"smiles": "O=C(OCC(O)CO[C@@H]1O[C@H](C(=O)O)[C@@H](O)[C@H](O)[C@H]1O)c1ccccc1", "note": "(stereo not given in full)", "Potency": "inactive"},
      {"smiles": "C[C@]1(O)CC[C@@H]2C(C(=O)O)=CO[C@@H](O[C@@H]3O[C@H](COC(=O)/C=C/c4ccc(O)c(O)c4)[C@@H](O)[C@H](O)[C@H]3O)[C@@H]21", "Potency": "inactive"},
      {"smiles": "CC(NC(=O)c1ccccc1N)C(=O)O", "note": "(stereo not given)", "Potency": "inactive"},
      {"smiles": "O=C1NC(=O)/C(=C/c2cccc(C(F)(F)F)c2)S1", "Potency": "inactive"}
    ]}
  ]
}
